# Experimental data as given in PubChem BioAssay.
# The source made the active and inactive calls.
# Tests used:
# [1] = optical density shifts of acrAB sulA E. coli – strain DRC41, OD650, 48 h, E. coli filamentation inducer project, primary screen (AID 1152); details: higher = more signal, called active from +8 up or from −8 down;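 also: E. coli MC1000 strain DRC41 lacking acrAB efflux pump and sulA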
# [2] = probe aLefty1 binding on compound microarray – biochemical, small-molecule microarray, 635/667 nm fluorescence, primary screen (AID 1153); details: higher = more signal;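 also: score merges spot fluorescence with signal-to-noise ratio from the scanned slide images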
# [3] = plasmodial surface anion channel blockers, osmotic lysis – cell-based, P. falciparum Indochina, OD700, 1 h, primary screen (AID 1154); details: P. falciparum Indochina infected RBC osmotic lysis, higher = more signal, called active from +8 up or from −8 down
# [4] = plasmodial surface anion channel blockers, osmotic lysis – cell-based, P. falciparum Indochina, OD700, 2 h, primary screen (AID 1155);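 also: lysis reports solute entry through the parasite surface anion channel PSAC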; details: P. falciparum Indochina infected erythrocytes, higher = more signal, called active from +8 up or from −8 down
# [5] = changes in parasitized red cell lysis, either direction – P. falciparum Indochina, OD700, 3 h, PSAC antagonist project, primary screen (AID 1156); details: P. falciparum-infected erythrocytes, osmotic lysis, higher = more signal, called active from +8 up or from −8 down
# [6] = plasmodial surface anion channel blockers, osmotic lysis – cell-based, P. falciparum Indochina, OD700, 18 h, primary screen (AID 1157); details: P. falciparum Indochina infected erythrocytes, osmotic lysis OD700, 18 h; higher = more signal, called active from +8 up or from −8 down
# [7] = S6 kinase pathway phospho-S6 level changes – cell-based, A549, cytoblot, luminescence, serum-stimulated, primary screen (AID 1158); details: 5 h, higher = more signal;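 also: serum-stimulated A549 lung adenocarcinoma cells; signal is phosphorylated S6 detected by cytoblot immunostaining with HRP secondary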
# [8] = target: NADPH oxidase 2 (Homo sapiens) (UniProt P04839); assay: compounds shifting NOX2 Amplex Red fluorescence – cell-based, HEK293-NOX2, PMA-stimulated, NOX inhibitor project, primary screen (AID 1159); details: 45 min, higher = more signal, called active from +8 up or from −8 down; also: test concentration not given here
# [9] = target: NADPH oxidase 4 (Homo sapiens) (UniProt Q9NPH5); assay: compounds shifting NOX4 Amplex Red fluorescence – cell-based, HEK293-NOX4, tetracycline-induced, NOX inhibitor project, primary screen (AID 1160); details: HEK293-NOX4, Amplex Red H2O2 fluorescence, 45 min; higher = more signal, called active from +8 up or from −8 down
# [10] = target: NADPH oxidase 5 (Homo sapiens) (UniProt Q96PH1); assay: compounds shifting NOX5 Amplex Red fluorescence – cell-based, HEK293-NOX5, NOX inhibitor project, primary screen (AID 1161); details: HEK293-NOX5, ionomycin, 45 min, higher = more signal
# Chain of NADPH oxidase 5 (Homo sapiens) (Q96PH1 whole entry, looked up): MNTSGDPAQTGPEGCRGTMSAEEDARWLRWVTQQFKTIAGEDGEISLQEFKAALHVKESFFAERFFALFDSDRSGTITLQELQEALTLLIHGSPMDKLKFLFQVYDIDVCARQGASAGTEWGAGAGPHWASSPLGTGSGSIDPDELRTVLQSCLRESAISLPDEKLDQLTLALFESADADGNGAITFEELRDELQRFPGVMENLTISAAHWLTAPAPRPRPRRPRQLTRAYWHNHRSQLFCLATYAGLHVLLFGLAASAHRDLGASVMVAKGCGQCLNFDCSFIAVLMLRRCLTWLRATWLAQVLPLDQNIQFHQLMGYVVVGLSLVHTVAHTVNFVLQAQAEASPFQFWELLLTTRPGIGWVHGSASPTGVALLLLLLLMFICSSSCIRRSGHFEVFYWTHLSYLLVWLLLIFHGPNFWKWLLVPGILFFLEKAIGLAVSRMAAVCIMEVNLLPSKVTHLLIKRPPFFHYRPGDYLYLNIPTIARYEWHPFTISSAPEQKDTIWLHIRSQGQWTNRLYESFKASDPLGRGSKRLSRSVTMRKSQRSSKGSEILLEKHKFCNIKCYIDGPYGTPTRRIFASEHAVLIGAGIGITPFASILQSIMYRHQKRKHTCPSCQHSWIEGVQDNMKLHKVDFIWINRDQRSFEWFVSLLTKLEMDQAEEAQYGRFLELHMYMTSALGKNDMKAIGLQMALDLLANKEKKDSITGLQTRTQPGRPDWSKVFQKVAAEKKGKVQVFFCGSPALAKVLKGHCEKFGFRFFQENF
# Chain of NADPH oxidase 2 (Homo sapiens) (P04839 whole entry, looked up): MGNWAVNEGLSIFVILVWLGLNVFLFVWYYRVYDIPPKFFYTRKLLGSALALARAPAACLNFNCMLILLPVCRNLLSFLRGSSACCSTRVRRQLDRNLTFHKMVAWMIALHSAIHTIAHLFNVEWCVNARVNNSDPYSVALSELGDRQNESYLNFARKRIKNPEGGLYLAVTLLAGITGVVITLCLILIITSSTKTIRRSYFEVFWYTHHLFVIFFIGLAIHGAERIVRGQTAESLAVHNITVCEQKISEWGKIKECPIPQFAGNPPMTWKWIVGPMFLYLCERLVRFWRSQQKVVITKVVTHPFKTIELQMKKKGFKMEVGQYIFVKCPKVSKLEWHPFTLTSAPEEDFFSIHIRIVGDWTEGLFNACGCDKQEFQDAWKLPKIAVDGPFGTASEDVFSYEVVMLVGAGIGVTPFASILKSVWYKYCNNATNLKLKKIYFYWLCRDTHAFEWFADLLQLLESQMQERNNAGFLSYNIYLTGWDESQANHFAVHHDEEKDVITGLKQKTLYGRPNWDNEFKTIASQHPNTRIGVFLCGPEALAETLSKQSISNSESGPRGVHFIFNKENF
# Chain of NADPH oxidase 4 (Homo sapiens) (Q9NPH5 whole entry, looked up): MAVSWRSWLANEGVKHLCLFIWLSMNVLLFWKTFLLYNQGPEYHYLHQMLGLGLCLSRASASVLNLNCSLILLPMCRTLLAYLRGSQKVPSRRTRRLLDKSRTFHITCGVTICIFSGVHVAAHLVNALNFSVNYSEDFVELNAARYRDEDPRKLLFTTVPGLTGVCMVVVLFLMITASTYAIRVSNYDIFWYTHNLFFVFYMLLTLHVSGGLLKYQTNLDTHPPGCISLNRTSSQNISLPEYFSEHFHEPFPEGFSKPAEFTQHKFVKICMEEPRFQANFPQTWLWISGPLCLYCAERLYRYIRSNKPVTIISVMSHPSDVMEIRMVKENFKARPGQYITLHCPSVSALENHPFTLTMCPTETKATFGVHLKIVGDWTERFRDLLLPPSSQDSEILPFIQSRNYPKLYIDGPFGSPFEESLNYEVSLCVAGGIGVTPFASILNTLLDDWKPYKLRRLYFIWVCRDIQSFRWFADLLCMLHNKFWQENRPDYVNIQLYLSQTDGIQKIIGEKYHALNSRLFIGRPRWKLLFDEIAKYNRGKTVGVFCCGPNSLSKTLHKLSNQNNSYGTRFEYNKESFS
Structure (SMILES),z-score [1],composite z-score [2],z-score [3],z-score [4],z-score [5],z-score [6],z-score [7],z-score [8],z-score [9],z-score [10]
O=C1[C@H]2[C@H]3[C@H](O)[C@H](O)CC(=NOC[C@@H](O)COCc4ccco4)[C@H]3CC[C@H]2C(=O)N1c1cccc(Oc2ccccc2)c1,0.66 (inactive),-0.353,3.18 (inactive),1.15 (inactive),1.28 (inactive),0.795 (inactive),0.404,-2.98 (inactive),1.31 (inactive),-0.185
CCOC(=O)C1=CC[C@H]2C(=O)N(CC)C(=O)[C@@H]12,-0.457 (inactive),-0.0412,1.09 (inactive),1.21 (inactive),0.253 (inactive),0.804 (inactive),-0.45,-0.0988 (inactive),0.484 (inactive),0.829
CC(C)=C1C(=O)C(c2ccccc2)=C2CN3C(=O)N(CCc4ccccc4)C(=O)[C@]3(Cc3ccc(F)cc3)[C@H]21,-2.71 (inactive),0.318,20.9 (active),4.68 (inactive),1.48 (inactive),0.813 (inactive),-0.51,-0.578 (inactive),-1.03 (inactive),-1.11
[N-]=[N+]=NCc1ccccc1C[C@]1(C(=O)NCc2ccccc2)N=C(c2ccc(OCCCO)cc2)O[C@H]1c1ccccc1N=[N+]=[N-],0.0901 (inactive),-0.7,30.6 (active),30.6 (active),2.72 (inactive),3.32 (inactive),-0.275,-0.349 (inactive),-0.15 (inactive),-1.66
CC(CCC(=O)OC[C@H]1O[C@H](C#Cc2ccccc2)C=C[C@@H]1Oc1ccc(C)cc1)=NO[C@@H](C)c1cn([C@H](CO)Cc2ccccc2)nn1,-0.913 (inactive),-0.247,10.5 (active),0.542 (inactive),1.78 (inactive),-1.05 (inactive),0.672,-1.54 (inactive),-0.298 (inactive),-0.428
O=C1[C@H]2[C@H]3[C@H](O)[C@H](O)CC(=NO[C@@H]4O[C@H](CO)[C@@H](O)[C@H](O)[C@H]4O)[C@@H]3CC[C@H]2C(=O)N1Cc1ccc2c(c1)OCO2,-0.161 (inactive),-0.0016,5.54 (inactive),0.373 (inactive),1.3 (inactive),0.404 (inactive),0.117,-0.486 (inactive),0.295 (inactive),-0.163
O=C1C2C=CC(C(O)c3ccc([N+](=O)[O-])cc3)N(Nc3ccc([N+](=O)[O-])cc3)C2C(=O)N1c1ccccc1 (stereo not given),-1.39 (inactive),0.446,12.9 (active),1.96 (inactive),0.958 (inactive),1.02 (inactive),-0.922,-1.24 (inactive),-2.87 (inactive),-2.36
COC(=O)[C@H](C)NC(=O)CCC1CC(OC(=O)NCc2cccc3ccccc23)CC2(CCCC(COC(=O)NCC3CCCCC3)O2)O1 (stereo not given in full),-0.484 (inactive),-0.325,0.994 (inactive),-0.35 (inactive),-0.555 (inactive),0.125 (inactive),-0.444,0.17 (inactive),0.236 (inactive),0.469
O=C(NN=C1C[C@@H](O)[C@@H](O)[C@@H]2[C@@H]3C(=O)N(c4cccc(Oc5ccccc5)c4)C(=O)[C@@H]3CC[C@@H]12)OCc1ccccc1,-0.385 (inactive),0.101,2.57 (inactive),0.237 (inactive),1.09 (inactive),0.0572 (inactive),-0.818,1.05 (inactive),-2.06 (inactive),0.134
O=C1O[C@@H](c2ccccc2)[C@@H](c2ccccc2)N2[C@@H](c3ccc(OCCO)cc3)[C@]3(C(=O)Nc4ccccc43)[C@@H](C(=O)N3CCN(c4ncccn4)CC3)[C@H]12,0.777 (inactive),-0.0347,17.4 (active),3.91 (inactive),2.06 (inactive),1.28 (inactive),-0.183,1.09 (inactive),0.368 (inactive),1
c1ccc(C2NCCc3c2[nH]c2ccccc32)cc1 (stereo not given),-1.78 (inactive),0.155,1.07 (inactive),0.709 (inactive),0.806 (inactive),-0.0204 (inactive),-0.513,0.943 (inactive),-0.561 (inactive),1.23
Cc1ccc(S(=O)(=O)N[C@@H]2COC(=O)[C@H](C)COC(=O)CC=C[C@H]2C)cc1,-0.786 (inactive),-0.0493,0.345 (inactive),0.408 (inactive),0.563 (inactive),-0.0893 (inactive),-0.648,-0.108 (inactive),0.174 (inactive),0.343
COc1ccc(O[C@H]2C=C[C@@H](c3ccccc3)O[C@@H]2CON=C[C@@H](C)[C@H](OCc2ccccc2)C(C)C)cc1,0.302 (inactive),-0.246,2.08 (inactive),0.98 (inactive),0.422 (inactive),0.319 (inactive),0.831,-0.734 (inactive),0.877 (inactive),-0.165
